Bioassay records as filed in PubChem BioAssay.
Most compounds without a hit are left out; they make up all but 2.8% or so of the library.
POLH inh: blocks human DNA polymerase eta activity; Q9Y253; recombinant Pol eta, fluorescent DNA replication assay; Potency, µM (series often up to 114 µM), hits mostly inhibitors; 1.2% of 390,000 active
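Fluorescent replication assay: 50 nM final substrate added after a 15 min room-temperature compound preincubation with 10 nM enzyme. Signal taken at 0 min and again at 10 min.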
WRN inhibitor: inhibitors of human WRN helicase. WRN helicase unwinding, fluorescent forked duplex, kinetic. Potency, µM (top dose mostly 114 µM), most hits filed as inhibitors. 0.46% of 360,000 active. AID 651768; further: nearly all actives have a fitted effect of over 55% in size
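WRN at 20 nM final was preincubated with compound for 15 min at room temperature; reaction started with 100 nM forked duplex oligonucleotide carrying fluorophore and quencher plus 2 mM ATP (final). Unwinding followed kinetically by red fluorescence (ex 525/em 598 nm).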
Pol beta inh: blocks human DNA polymerase beta activity | Pol beta primer extension/strand displacement, fluorescence kinetic | P06746 | 1.3% of 340,000 active | Potency, µM (top dose mostly 114 µM), usual class: inhibitors | AID 485314
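Values derive from four-parameter Hill fits of normalized kinetic data: reads at 0 and 10 min following addition of 50 nM substrate to 10 nM Pol beta preincubated 15 min with compound.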
POLI inh: blocks human DNA polymerase iota activity. Pol iota fluorescent replication assay, 10 min. Potency, µM (highest dose often 115 µM), most hits filed as inhibitors. 1% of 390,000 active
Target sequence (Q9UNA4 whole entry, looked up): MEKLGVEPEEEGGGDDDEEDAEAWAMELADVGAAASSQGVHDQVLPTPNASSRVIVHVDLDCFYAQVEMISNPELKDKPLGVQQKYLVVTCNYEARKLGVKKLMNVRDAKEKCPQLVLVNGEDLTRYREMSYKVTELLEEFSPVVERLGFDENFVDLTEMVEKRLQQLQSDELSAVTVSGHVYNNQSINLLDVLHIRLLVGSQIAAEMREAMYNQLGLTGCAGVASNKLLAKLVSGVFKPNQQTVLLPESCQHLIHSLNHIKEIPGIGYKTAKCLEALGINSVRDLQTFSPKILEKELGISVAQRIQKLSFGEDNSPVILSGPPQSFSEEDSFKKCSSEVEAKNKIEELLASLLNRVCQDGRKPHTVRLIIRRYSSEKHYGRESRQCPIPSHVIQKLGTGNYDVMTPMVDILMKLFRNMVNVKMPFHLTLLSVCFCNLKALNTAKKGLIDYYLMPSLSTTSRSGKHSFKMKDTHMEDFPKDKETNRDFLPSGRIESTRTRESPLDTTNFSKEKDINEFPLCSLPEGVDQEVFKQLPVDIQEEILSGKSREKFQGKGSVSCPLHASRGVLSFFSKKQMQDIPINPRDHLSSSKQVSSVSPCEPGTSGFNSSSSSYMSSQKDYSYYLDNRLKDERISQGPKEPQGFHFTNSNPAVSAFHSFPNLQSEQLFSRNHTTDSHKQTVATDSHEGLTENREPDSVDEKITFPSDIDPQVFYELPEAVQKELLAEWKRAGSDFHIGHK
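Fluorescent replication assay read twice, at 0 min and 10 min after adding 50 nM (final) substrate. Enzyme (10 nM) and compounds were first incubated 15 min at room temperature; enzyme-free buffer wells were negative controls.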
Pol kappa inh: DNA polymerase kappa (human) inhibition; purified Pol kappa, fluorescent DNA synthesis assay, 10 min; Potency, µM (top dose mostly 107 µM), actives largely listed as inhibitors; AID 588579; 0.53% of 400,000 active; Q9UBT6
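Enzyme at 10 nM met test compounds for 15 min at room temperature. Substrate addition (50 nM final) began the reaction, which was monitored by fluorescence at 0 and 10 min.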
PI5P4Ka inh: blocks human PI5P4K alpha kinase activity; P48426; max response, %; PI5P4Kalpha enzyme, ADP-Glo luminescence, 60 min; hits give low values; AID 652105; 1.2% of 330,000 active; active means max response of -50% or lower; inconclusive means between -30% and -50%; inactive means -30% or higher; further: value at the top dose of about 77 µM
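ADP-Glo luminescence end-point read after a 60 min room-temperature kinase reaction of PI5P4Kalpha plus substrate, initiated with ATP at 5 microM final. Buffer: 0.038 M HEPES pH 7.4, EGTA, 0.1% CHAPS, 5% DMSO.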
Numbers stand for hits; i = inactive; ? = inconclusive; nt = no result given; ! = not confirmed by another sample; [ ] = another dose, or the depositor's remark. Unless noted, the call rests on the fitted dose curve; in most records, active means well fitted curve in the direction sought with a large enough effect; inconclusive means small, poorly fitted or top-dose-only effect, or another doubt; inactive means no such curve, though single readings can be large; an effect the other way counts as inactive or inconclusive.

SMILES | POLH inh | WRN inhibitor | Pol beta inh | POLI inh | Pol kappa inh | PI5P4Ka inh
COCCCNC(=O)c1c[nH]c2ccc(S(=O)(=O)N(C)c3ccccc3C)cc2c1=O | i | i | i | i | i | i
O=C(CN1CCN(c2ccc(F)cc2)CC1)NC(=O)NCc1ccco1 | i | i | ? | ? | i | i
COc1ccc(CCN2C(=O)C=CC2=O)cc1OC | i | 32µM | nt | i | i | i
NC(=O)c1ccc(NC(=O)COC(=O)c2cc3c(s2)CCC3)cc1 | 11µM | i | nt | 79µM | ? | ?
CCN(C(=O)CSc1nc(-c2ccc(C(C)C)cc2)no1)c1cccc(C)c1 | i | nt | i | i | i | nt
CC[N+](C)(C)c1ccc(/C=C/c2ccnc3ccccc23)cc1 | nt | nt | nt | 79µM | ? | nt
Nc1n[nH]c(=S)n1/N=C1/C(=O)Nc2ccccc21 | i | i | ? | i | i | -89
COc1cc([N+](=O)[O-])ccc1-c1ccc(/C=C2\C(=O)ON=C2c2ccccc2)o1 | 79µM | i[11.6 µM] | nt | ? | i | i
CCc1cc2c(=O)c(-c3nc4ccccc4n3C)c(COCC(=O)O)oc2cc1O | i | i | i | i | i | nt
NC(Cc1ccccc1)c1csc(NC(=O)Nc2ccccc2Oc2ccccc2)n1 (stereo unspecified) | nt | i | nt | nt | nt | i
CN(CC(=O)NCCc1ccc(Cl)cc1)S(=O)(=O)c1ccc2c(c1)c(=O)n(C)c(=O)n2C | ? | i | i | i | i | i
C/C=C\C=C/C(=O)Nc1cccc(C2=NOC3(C2)C[C@H](C(N)=O)N(C(=O)Cc2ccc([N+](=O)[O-])cc2)C3)c1 (stereo partly specified) | i | i | i | 25.1µM | i | -57.2
CCOC(=O)c1ccc(NC(=O)Nc2cccc(C)n2)cc1 | i | i | i | i | i | i
O=C(N/N=C/c1ccoc1)c1ccccc1F | i | i | 22µM | ? | i | i
Clc1cccc(Cc2c(-c3ccco3)nc3ccc(Cl)cn23)c1 | nt | i | nt | nt | nt | -65
N#Cc1ccc(COC(=O)CN2C(=O)NC3(CCCC3)C2=O)cc1 | i | ? | nt | i | i | i
Nc1c(-c2nc(-c3ccccc3)no2)nnn1CC(=O)Nc1cccc(F)c1 | i | nt | 14.1µM | i | i | nt
C#CCOc1ccccc1/C=N/NC(=O)c1ccccc1OCc1ccccc1 | i | i | i | i | i | i
O=S(=O)(NCc1ccccc1)c1ccc(Cl)c(S(=O)(=O)NCc2ccccc2)c1 | i | i | i | i | i | i
Cc1nc2ccn(Cc3ccccc3)c(=O)c2cc1C(=O)Nc1ccc(F)cc1Cl | i | nt | i | i | i | nt
COc1ccc2c(c1)Cc1sc(NC(=O)c3cccc(C)c3)nc1-2 | nt | nt | i | 8.9µM | i | nt
Cc1ccc(S(=O)(=O)N(Cc2ccccc2)Cc2ccco2)cc1 | i | i | i | i | i | i
COC(=O)/C=C\C(C#N)(C#N)N=Cc1ccc(OC)cc1 | i | 56µM | nt | i | i | i
CCOC(=O)C1(C)CCCN1C(=O)c1cc(F)ccc1C (stereo unspecified) | nt | i | nt | nt | nt | i
COC(=O)C1=C(C)N(Cc2ccc(OC)cc2)C(=O)C1 | i | i | i | ? | i | nt
SMILES | POLH inh | WRN inhibitor | Pol beta inh | POLI inh | Pol kappa inh | PI5P4Ka inh
CC(=O)Nc1cccc(-c2cc(NC=O)c3ncc(-c4ccc(C(C)=O)cc4)n3c2)c1 | nt | i | nt | nt | nt | -51
Cc1occc1-c1nnc(SCc2cc(=O)n3cc(Br)ccc3n2)n1C | ? | i | 45µM | ? | i | i
COc1ccc(S(=O)(=O)N2CCOCC2)cc1NC(=O)Cc1ccc(F)cc1 | i | i | nt | nt | nt | i
COc1ncnc2c1ncn2CCCNCc1ccccn1 | i | i | nt | nt | nt | i
CCC(C)(C)C1CCC2(CC1)NC(=O)N(CC(=O)N(C)Cc1ccc3c(c1)OCCO3)C2=O (stereo unspecified) | i | i | nt | i | i | i
O=C(Nc1ccccc1)c1ccc(N2CCN(c3ccccn3)CC2)c(S(=O)(=O)N2CCOCC2)c1 | i | i | i | 89.1µM | i | i
Cc1c(N=C2N=C(NC(=O)c3ccc(F)cc3)c3ccccc32)c(=O)n(-c2ccccc2)n1C | ? | i | i | ? | 12.6µM | i
CN(C)c1ccc(C2CCc3ccccc3N2C(=O)c2ccccc2)cc1 (stereo unspecified) | nt | nt | nt | i | i | nt
COc1ccc(C(CC(=O)N2CCN(c3ccccc3)CC2)c2c(OC)cc(OC)c3c(-c4ccccc4)cc(=O)oc23)cc1 (stereo unspecified) | nt | nt | 8.9µM | nt | nt | nt
Cc1sc2ccccc2[n+]1CC(=O)c1ccccc1 | i | i | i | ? | i | i
Fc1ccc(-n2cc(-c3ccccc3)c3c(NC4CCCCC4)ncnc32)cc1 | i | nt | i | i | i | nt
COc1ccc(/C=C/C(=O)O)cc1S(=O)(=O)N1CCC(C)CC1 | 79µM | i[11.6 µM] | i | i | i | i
N#CCn1cnc2sc(-c3ccccc3)cc2c1=O | ? | i[11.6 µM] | ? | i | i | -52
CCOC(=O)c1ccc(N=C2SC(C(=O)NC)CC(=O)N2Cc2ccc(F)cc2)cc1 (stereo unspecified) | i | i | i | i | i | i
O=C(O)c1cccc(NC(=O)c2ccc(N3C(=O)c4ccc(C(=O)Nc5cccc(C(=O)O)c5)cc4C3=O)cc2)c1 | i | i | i | i | i | -50.7
CC(C)CS(=O)(=O)C1=NSC2=NC(=O)/C(=C\c3ccc(OC(=O)c4ccco4)cc3)C(=N)N21 | 56µM | i[11.6 µM] | i | i | i | -86
COc1cccc(Cn2cccc(NC(=O)NCc3ccccc3)c2=O)c1 | i | i | i | i | i | i
CCC1COCCS(=O)(=O)N1Cc1ccc(F)cc1 (stereo unspecified) | i | i | i | i | i | i
COc1cccc2sc(N3CCN(C(=O)CS(=O)(=O)c4ccc(Cl)cc4)CC3)nc12 | i | nt | i | i | i | nt
Cc1ccc2nc(-c3ccc(SCC(=O)Nc4ccc5c(c4)OCCO5)nc3)[nH]c2c1 | ? | i | 14µM | ? | i | i
COc1ccc(-c2ccc(SCC(=O)NCc3ccco3)nn2)cc1OC | ? | i | i | i | ? | i
CC(C)Cc1nnc(NC(=O)c2cc3c(s2)CCC3)s1 | i | i[11.6 µM] | i | 28µM | ? | i
